These results are taken from PubChem BioAssay (Tox21).

Unmarked numbers belong to inactive results. Calls of active or inactive are those of the source. Calls come from the whole dose curve; as a rule, active = well fitted curve in the direction sought with a large enough effect in the repeat runs; inconclusive = weak or mixed curves; inactive = flat fitted curve, though single readings scatter.
% is set by controls: 0 for no effect and ±100 for the full control effect.

The nature of this test: qHTS assay to test for compound auto fluorescence at 535 nm (green) in HEK293 cells (AID 720680). The note with it: green autofluorescence 485/535 nm; series mostly up to 91.3 µM; fluorescence, % of fluorescein: at the top concentration. For orientation: Quantitative high-throughput screening tests each substance at several concentrations.
With `Cc1ncc([C@@H](CCCCCCc2ccc3c(n2)NCCC3)CC(=O)O)cn1`, the “fluorescence, % of fluorescein” value was -0.0071%.

Consider `O=C1NC(=O)C2CC=CCC12` (stereo unspecified), for which the “fluorescence, % of fluorescein” value is -0.0116%. As to `CCCCc1nc(Cl)c(CO)n1Cc1ccc(-c2ccccc2-c2nn[nH]n2)cc1`, the “fluorescence, % of fluorescein” value is -0.31% [at 46 µM].

On to `Cc1ccccc1N=C(N)N=C(N)N`, for which the “fluorescence, % of fluorescein” value was -0.239%. The same measure, in the same setting: to `O=S(=O)(O)c1cccc(S(=O)(=O)O)c1` belongs 0.018%. With `C1CCC2(CCCCO2)OC1`, the “fluorescence, % of fluorescein” value is 0.0017%.

As for `COc1c(N2CCNC(C)C2)c(F)cc2c(=O)c(C(=O)O)cn(C3CC3)c12` (stereo unspecified), the “fluorescence, % of fluorescein” value was -0.0679% [at 46 µM]. The same measure, in the same setting: to `CC[N+](CC)(CC(=O)Nc1c(C)cccc1C)Cc1ccccc1` (tested in a mixture with another compound) belongs 0.0921%; to `O=C(O)Cc1csc(-c2ccc(Cl)cc2)n1`, 0.0185% [at 46 µM].

`CCCCCCC#CC(=O)OC`: the “fluorescence, % of fluorescein” value was 0.0349%.

For `CCCCN(CCC(=O)OCC)C(C)=O`, the “fluorescence, % of fluorescein” value was -0.0224%.

With `CC(=O)NC(=O)c1ccccc1O`, the “fluorescence, % of fluorescein” value was -0.125% [at 46 µM]. Regarding `CC[N+](CC)(CC)CCOc1cccc(OCC[N+](CC)(CC)CC)c1OCC[N+](CC)(CC)CC`, the “fluorescence, % of fluorescein” value was 0.0528% [at 46 µM]. As to `Cc1nc2ccc(CN(C)c3ccc(C(=O)N[C@@H](CCC(=O)O)C(=O)O)s3)cc2c(=O)[nH]1`, the compound was called inactive.

Consider `NC(CCC(=O)O)C(=O)O` (stereo unspecified), for which the “fluorescence, % of fluorescein” value is 0.0245%. With `CCOC(=O)OC(C)OC1=C(C(=O)Nc2ccccn2)N(C)S(=O)(=O)c2ccccc21` (stereo unspecified), the “fluorescence, % of fluorescein” value was -0.0704% [at 46 µM]. For the compound `Cc1ncc(COP(=O)(O)O)c(C=O)c1O`, the “fluorescence, % of fluorescein” value is 0.0454% [at 46 µM]. For the compound `N[C@@H](CCC(=O)O)C(=O)O`, the call was inactive. Turning to `CCCC[N+](C)(CCCC)CCCC`, the “fluorescence, % of fluorescein” value was -0.0974%. The same measure, in the same setting: under `CO[C@@]1(NC(=O)C(C(=O)O)c2ccc(O)cc2)C(=O)N2C(C(=O)O)=C(CSc3nnnn3C)CO[C@@H]21` (stereo partly specified) stands 0.0617% [at 18.6 µM]; under `C=CC(=O)OCCCl`, 0.0107% [at 95.7 µM]. As to `CC1=C(C/C=C(\C)CCC[C@H](C)CCC[C@H](C)CCCC(C)C)C(=O)c2ccccc2C1=O`, the “fluorescence, % of fluorescein” value is -0.0053% [at 46 µM]. As to `C=CCCC(=O)O`, the “fluorescence, % of fluorescein” value was 0.0032%.

On to `CCC(C(=O)NC(=O)NC(C)=O)c1ccccc1` (stereo unspecified), for which the “fluorescence, % of fluorescein” value is 0.0939% [at 46 µM]. Same read-out and setting: to `CCCCOC(=O)CCC(C)=O` belongs -0.0284%; to `C[N+]12CCC(CC1)C(OC(=O)C(O)(c1ccccc1)c1ccccc1)C2` (stereo unspecified), 0.041% [at 18.6 µM]; to `CCCCCCCCCC[N+](C)(C)[O-]`, -0.0537%. The same measure, in the same setting: under `CC(C)(N)C#N` stands 0.0296% [at 95.7 µM]. As for `Nc1c2c(nc3c1CCC3)CCCC2`, the “fluorescence, % of fluorescein” value was -0.0154% [at 46 µM].

For the compound `Cc1ccc(-c2ncc(Cl)cc2-c2ccc(S(C)(=O)=O)cc2)cn1`, the “fluorescence, % of fluorescein” value is 0.0484% [at 46 µM]. Take `O=C(O)c1cn(C2CC2)c2cc(N3CCNCC3)c(F)cc2c1=O`: the fluorescence, % of fluorescein was -0.0935% [at 18.6 µM]. On to `CC1CCC(CO)CC1` (stereo unspecified), for which the “fluorescence, % of fluorescein” value was -0.0618% [at 95.7 µM]. As for `FB(F)F`, the “fluorescence, % of fluorescein” value is 0.001% [at 95.7 µM]. On to `COc1ccnc(CS(=O)c2nc3cc(OC(F)F)ccc3[nH]2)c1OC` (stereo unspecified), for which the call was inactive. Turning to `O=S(=O)(O)c1cc(O)c(O)c(S(=O)(=O)O)c1`, the “fluorescence, % of fluorescein” value was 0.0237%.

With `N[C@H](C(=O)O)[C@@H](O)c1ccc(O)c(O)c1`, the “fluorescence, % of fluorescein” value is -0.0947% [at 46 µM].
